The campaign covered roughly 290,000 compounds. About 3,000 (1%) were called active. The rule behind the calls is not given here. Many of the other results were omitted from the sample, so actives are more common in it than they were.
Biological target: Polyadenylate-binding protein 1 (Homo sapiens) (UniProt P11940)
Assay: PABP poly(A) RNA binding inhibitors, primary screen, biochemical, fluorescence polarization, uHTS (AID 2014);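 note: calls also rest on retests at 20 µM and on dose response follow-up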
Settings: stronger effect = higher value

Chain of Polyadenylate-binding protein 1 (Homo sapiens) (P11940 whole entry, looked up): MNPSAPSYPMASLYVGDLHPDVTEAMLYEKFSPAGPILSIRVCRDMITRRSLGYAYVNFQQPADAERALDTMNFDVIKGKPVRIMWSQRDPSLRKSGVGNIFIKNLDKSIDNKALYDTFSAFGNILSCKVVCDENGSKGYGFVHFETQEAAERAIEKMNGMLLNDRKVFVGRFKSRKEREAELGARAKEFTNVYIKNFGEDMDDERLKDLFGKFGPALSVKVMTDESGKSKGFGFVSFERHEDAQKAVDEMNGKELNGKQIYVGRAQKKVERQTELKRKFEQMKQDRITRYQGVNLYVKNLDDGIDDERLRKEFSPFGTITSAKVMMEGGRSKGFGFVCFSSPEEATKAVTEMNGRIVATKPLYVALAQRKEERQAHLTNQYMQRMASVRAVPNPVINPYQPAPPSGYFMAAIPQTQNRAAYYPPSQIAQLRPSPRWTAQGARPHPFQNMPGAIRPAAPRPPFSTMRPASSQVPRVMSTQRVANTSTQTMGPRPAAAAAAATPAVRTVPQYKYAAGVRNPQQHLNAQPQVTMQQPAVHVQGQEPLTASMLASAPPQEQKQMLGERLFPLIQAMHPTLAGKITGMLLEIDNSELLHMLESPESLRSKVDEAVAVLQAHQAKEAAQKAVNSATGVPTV

Row | Compound | inhibition (at 35 µM) | inhibition (confirmation repeats, at 20 µM) [%]
1 | CCNc1nc2[nH]c(=O)c3c(c2s1)OC(N)=C(C#N)C3c1cccs1 (stereo unspecified) | 68.5% (active) | 
2 | COc1ccccc1NC(=O)N1C[C@@H]2C[C@@H](C1)c1cccc(=O)n1C2 | -1.1% (inactive) | 
3 | CN(C)S(=O)(=O)c1cc(C(=O)N2CCC(C(=O)O)(c3ccccc3)CC2)ccc1Cl | 7.1% (inactive) | 
4 | Cc1c(Oc2cc(NN3CCCCC3)c([N+](=O)[O-])cc2[N+](=O)[O-])cccc1[N+](=O)[O-] | 2.3% (inactive) | 
5 | CC(=O)c1c(O)n(C2CCCCCC2)c(=O)[nH]c1=O | 75.6% (active) | 
6 | COc1ccc(CNCCc2c[nH]c3ccccc23)cc1OC | 11.6% (inactive) | 
7 | c1ccc(CC2CCCCN2)cc1 (stereo unspecified) | 1.7% (inactive) | 
8 | COc1cccc(N2C(=O)NC(=O)/C(=C\c3ccc([N+](=O)[O-])s3)C2=O)c1 | -6.1% (active) | 95.4
9 | C=CCN1C(=O)NC(=O)/C(=C/c2ccc(OCC(=O)Nc3ccc(C)cc3)cc2)C1=O | 8.1% (inactive) | 
10 | COc1ccc(N2C(=O)/C(=C/c3ccco3)C(=O)NC2=S)cc1 | 38.7% (active) | 73.3
11 | O=C(N/N=C/c1c(O)n(C2CC2)c(=S)[nH]c1=O)c1ccccc1Cl | 31% (inactive) | 
12 | COc1ccc(CNCCc2ccc3c(c2)OCO3)c(OC)c1OC | 11.3% (inactive) | 
13 | COc1ccc(CN2C(=O)NC(=O)/C(=C\c3ccc(OC)c(OC)c3OC)C2=O)cc1 | 66.4% (inactive) | 6.1
14 | COc1ccc(N=Cc2c(O)n(C)c(=O)[nH]c2=O)cc1 | -8.6% (inactive) | 
15 | CCN(CC)C(=O)Oc1ccc(NC(=O)N2CCOCC2)cc1 | 2.1% (inactive) | 
16 | COc1cccc(OC)c1C(=O)NC(=S)N1C[C@H]2C[C@H](C1)c1cccc(=O)n1C2 | 13.3% (inactive) | 
17 | N#CC1=C(N)Oc2c(c(=O)oc3ccccc23)C1c1ccccc1OC(=O)c1cccs1 (stereo unspecified) | -4.4% (inactive) | 
18 | COc1ccc2[nH]c3c(c2c1)CCN[C@H]3C | 7.6% (inactive) | 
19 | O=c1c2ccccc2nc(/C=C/c2ccc(F)cc2)n1-c1ccccc1O | -9.7% (inactive) | 
20 | O=C1CC(=O)N(Cc2ccccc2)C(=O)N1CCCCCCN1C(=O)CC(=O)N(Cc2ccccc2)C1=O | 25.8% (active) | 112
21 | O=C1NC(=O)N(c2ccccc2)C(=O)/C1=C/c1ccc([N+](=O)[O-])s1 | 40.1% (inactive) | 30.8
22 | O=c1c2ccccc2nc(-c2ccco2)n1-c1ccc(Br)cn1 | 5.1% (inactive) | 

Row | Compound | inhibition (at 35 µM) | inhibition (confirmation repeats, at 20 µM) [%]
23 | O=c1c2ccccc2nc(/C=C/c2ccco2)n1-c1ccccc1O | 43.7% (active) | 54.4
24 | CC(=O)Nc1ccc(C(=O)C(Cc2ccccc2)N(C)C)cc1 (stereo unspecified) | -3.6% (inactive) | 
25 | Cc1ccc(C2CN(C)CC2C(=O)c2ccc(F)cc2)cc1 (stereo unspecified) | 3.1% (inactive) | 
26 | c1ccc(CCNC2CCCCCC2)cc1 | 8.2% (inactive) | 
27 | CN(C)C(=O)Oc1ccc2c(c1)O/C(=C\c1ccccc1)C2=O | -6.7% (inactive) | 
28 | CCN(CC)CCOC(=O)c1cc2cc(COC)ccc2o1 | 70.7% (active) | 
29 | O=c1[nH]c(=O)n(CCc2ccccc2)c(O)c1/C=N/N1CCOCC1 | -1.6% (inactive) | 
30 | Cn1c(O)c(C=Nc2ccc3c(c2)CCC3)c(=O)n(C)c1=O | -0.7% (inactive) | 
31 | O=C(N/N=C/c1c(O)n(Cc2ccccc2)c(=O)[nH]c1=O)c1ccccc1 | 15% (active) | 81.4
32 | CN(C)c1ccc(/C=C2\CC3C4CC=C5CC(O)CCC5(C)C4CCC3(C)C2=O)cc1 (stereo unspecified) | 53.3% (active) | 93.6
33 | Cc1cc(/C=C2/C(=O)NC(=O)N(Cc3ccco3)C2=O)c(C)n1-c1ccc(C(=O)O)cc1 | 47.1% (inactive) | 23.1
34 | CC1CCC(N(C)C2CCN(C)CC2)CC1 (stereo unspecified) | 10.9% (inactive) | 
35 | O=C(N/N=C/c1c(O)n(C2CC2)c(=S)[nH]c1=O)c1ccccc1 | 0.6% (inactive) | 
36 | CC(=NCC1CCCO1)c1c(O)n(-c2ccccc2)c(=O)[nH]c1=O (stereo unspecified) | -3.4% (inactive) | 
37 | O=C1NC(=O)N(Cc2ccco2)C(=O)/C1=C\c1cccn1CCOc1ccccc1 | 10.9% (inactive) | 
38 | COCCNC(=O)CN1C2CCC1CC(O)(c1cccnc1)C2 (stereo unspecified) | 14.6% (inactive) | 
39 | CCN(CC)C(=O)c1ccc(NC(=O)c2sccc2-c2ccccc2)cc1 | -2.6% (inactive) | 
40 | O=c1[nH]c(=O)n(CCc2ccc(F)cc2)c(O)c1/C=N/N1CCCCC1 | -15% (inactive) | 
41 | O=C(NC(=S)N1C[C@H]2C[C@H](C1)c1cccc(=O)n1C2)c1ccc(F)cc1 | 2.2% (inactive) | 
42 | CCCCC(=O)N/N=C/c1c(O)n(-c2ccccc2)c(=O)[nH]c1=O | 5.3% (inactive) | 
43 | O=C(CN1CCCC1=O)NCCc1ccccc1 | -2.9% (inactive) | 
44 | O=C(Cc1ccc(Cl)cc1)NCCN1CCN(C(=O)Cc2ccc(Cl)cc2)CC1 | 3.1% (inactive) | 

Row | Compound | inhibition (at 35 µM) | inhibition (confirmation repeats, at 20 µM) [%]
45 | O=C(O)c1ccccc1NC(=O)C1C2CCC(O2)C1C(=O)O (stereo unspecified) | -8.7% (inactive) | 
46 | CCC(=NCCc1ccccc1)c1c(O)n(C2CCCCC2)c(=O)[nH]c1=O | -9.2% (inactive) | 
47 | CC(C)c1ccc(OCC(=O)N2CCCN(C)CC2)cc1 | -0.5% (inactive) | 
48 | O=C1NC(=O)N(CCc2ccc(F)cc2)C(=O)/C1=C/C=C/c1ccccc1 | -13.4% (inactive) | 
49 | CCN1C(=O)C(=Cc2c(C)n(CC(=O)NCC3CCCO3)c3ccccc23)C(=O)N(CC)C1=S (stereo unspecified) | -3.1% (inactive) | 
50 | Oc1cc2c(cc1CN1CCN(c3ccccc3)CC1)OCO2 | 2% (inactive) | 
51 | CCN1CCN(Cc2cc(OC)c3c(c2)OCO3)CC1 | 16.4% (inactive) | 
52 | O=[N+]([O-])c1cnc2ccc3ccccc3c2c1 | 3.3% (inactive) | 
53 | CC(C)(C)c1ccc(CN2C(=O)CN=C(c3ccccc3)c3ccccc32)cc1 | 12.1% (inactive) | 
54 | COc1cccc(C(=O)N2C[C@H]3C[C@@H](C2)c2cccc(=O)n2C3)c1 | 1.4% (inactive) | 
55 | CN(C)CCCN=Cc1c(O)n(Cc2ccco2)c(=O)[nH]c1=O | 3% (inactive) | 
56 | Cc1cccc(N2C(=O)NC(=O)/C(=C\c3cnn(-c4ccccc4)c3)C2=O)c1 | -12.4% (inactive) | 
57 | CN1CCC(OC(=O)c2cccc(F)c2)CC1 | -7.8% (inactive) | 
58 | O=C(O)COc1ccccc1/C=C1\C(=O)NC(=O)N(CCC2=CCCCC2)C1=O | 53.5% (active) | 
59 | CC1(C)Cc2c(C#N)c(N3CCNCC3)nc(-c3ccco3)c2CS1 | 47.2% (active) | 59.2
60 | COc1ccc(Br)cc1CNCCc1cccc(Cl)c1 | 3.3% (inactive) | 
61 | CN(C)CCN(CC1CCCN(Cc2ccccc2F)C1)C(=O)Cc1ccc(F)c(F)c1 (stereo unspecified) | 0.6% (inactive) | 
62 | COc1ccccc1OC(=O)c1ccc(C)c(S(=O)(=O)N2CCOCC2)c1 | -7% (inactive) | 
63 | Cc1cccc(NC(=O)N2CC3CC(C2)c2cccc(=O)n2C3)c1 (stereo unspecified) | -0.3% (inactive) | 
64 | CC(C)n1c(=O)c(C=Nc2ccc(Br)cc2)c(O)n(Cc2ccco2)c1=O | 6% (active) | 52
65 | O=c1[nH]c(=O)n(Cc2ccccc2)c(O)c1/C=N/Nc1c(F)c(F)c(F)c(F)c1F | 71% (active) | 

— PubChem BioAssay AID2014 (Sanford-Burnham Center for Chemical Genomics, 2009)
